Measurements: PubChem BioAssay
Where “and” joins values, the source holds several entries; their conditions need not be identical. Equal values may be shown once. Inconclusive results are not listed. Where a structure was tested more than once in an assay, its records may differ in their call. Calls of active or inactive are those of the source.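 Rule for the calls, unless noted: active = normalized viability below 100% at a tested concentration; inactive = the rest.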

Assays:
[1] = stimulators of nuclear beta-catenin in C2C12, primary screen, imaging, WNT3A-conditioned medium, mouse C2C12, NPC library (AID 1117326; in the data active = nuclear beta-catenin stimulation mostly above about 4.2%, no sharp cut-off; inactive = mostly below about 10%); details: stronger effect = higher value
[2] = stimulators of insulin release from INS-1E, primary screen, cell-based, 5 mM glucose, NPC library (AID 1117329;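 active = compound raises insulin release from rat beta cells at 5 mM glucose, no numeric limit stated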); details: rat INS-1E insulin secretion, at 10 µM, stronger effect = higher value
[3] = growth inhibition of GSK3B-pretreated HCT116 cells – cell-based, CellTiter-Glo, 0.2 to 20 µM (AID 1117336;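 active = compounds lowering colon cancer cell viability after pretreatment blocking the GSK3B kinase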); details: HCT116 viability after GSK3B inhibitor, at 20 µM, stronger effect = higher value
[4] = inhibition of endothelial tube formation, primary screen, imaging, VEGF stimulated, CD31 staining, tube area, NPC library (AID 1117340;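 active = compound that reduces growth-factor-driven endothelial tube area in a mixed cell culture, no cutoff stated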); details: VEGF-stimulated ADSC/ECFC co-culture, at 10 µM, stronger effect = higher value
[5] = glucagon-like peptide 1 release enhancers, primary assay, NCI-H716 cell line, NPC library (AID 1117341;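 active = compound raises GLP1 secretion from the human gut endocrine cells, with no numeric limit stated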); details: NCI-H716 cells, at 10 µM, stronger effect = higher value
[6] = HCT116 colon cancer cell growth inhibition, primary screen, CellTiter-Glo luminescence, NPC library (AID 1117342;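 active = compounds that lower survival of HCT116 colon cancer cells in the luminescence readout, no numeric limit stated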); details: at 20 µM (top of the series)
[7] = CellTiter-Glo luminescent readout of SW480 viability loss, NPC library primary (AID 1117343;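 active = compounds that lower viability of the colon cancer cells in the luminescence readout, with no numeric limit stated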); details: CellTiter-Glo luminescence; at 20 µM (top of the series) unless noted
[8] = decreased DLD-1 cellular survival, CellTiter-Glo luminescent readout, NPC compound collection, primary HTS (AID 1117346;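 active = compounds that lower survival of DLD-1 colon cancer cells in the luminescence readout, no cutoff given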); details: DLD-1 viability, CellTiter-Glo luminescence; at 20 µM (top of the series)
[9] = growth inhibition of DIPG glioma cells, dose response, cell-based, SU-DIPG-XVII, MIPE5.0, CellTiter-Glo, qHTS (AID 1347060; cut-off not given, nearly all actives have AC50 up to about 26 µM;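 note: cells exposed to compound for 48 hours before viability readout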); details: SU-DIPG-XVII viability, CellTiter-Glo ATP luminescence
[10] = growth inhibition of DIPG glioma cells, dose response, cell-based, SU-DIPG-XIII, MIPE4.0, CellTiter-Glo, qHTS (AID 1347061; cut-off not given, nearly all actives have AC50 up to about 37 µM;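 note: cells exposed to compound for 48 hours before readout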); details: SU-DIPG-XIII viability, CellTiter-Glo ATP luminescence
[11] = growth inhibition of DIPG glioma cells, dose response, cell-based, JHH-DIPG-1, MIPE4.0, CellTiter-Glo, qHTS (AID 1347062; cut-off not given, nearly all actives have AC50 up to about 27 µM;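 for AC50: cells exposed to compound for two days before readout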); details: JHH-DIPG-1 viability, CellTiter-Glo ATP luminescence
[12] = SU-DIPG-XXV glioma cell viability, MIPE5.0 library, qHTS (AID 1347068; cut-off not given, nearly all actives have IC50 up to about 30 µM;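 note: cells exposed to compound for 48 hours before viability readout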)
[13] = sensitizers of A549 cells to miR-34 induction, primary screen, imaging, A549 dox-inducible miR-34, nuclei and caspase counts (AID 1347080;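 active = compounds whose cell count with miR-34 switched on is under 0.7 times the count with it off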); details: A549 miR-34 inducible, Hoechst nuclei count, 48 h
[14] = survival rescue of mitochondrial mutant cells in low glucose, primary screen, MELAS cybrids, Rieske KO mouse fibroblasts, CellTiter-Glo (AID 1508586;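 active = mean z-score across replicates of 1.96 or higher in either the MELAS or the Rieske mutant cell line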;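 note: z relative to plate mean and SD of compound and empty wells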)
[15] = liver-stage malaria parasite growth inhibition, primary screen, cell-based, HepG2, luciferase luminescence, HepG2 viability (AID 624349; in the data active = parasite load remaining mostly below about 12%, no sharp cut-off; inactive = mostly above about 10%;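 note: 100% = mean of DMSO negative control wells on the same plate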); details: P. berghei liver stage in HepG2, luciferase luminescence, concentration not given here; parasite load remaining: stronger effect = lower value; viability: measured here: HepG2 viability without parasites
[16] = ovarian cancer cell viability with rucaparib, profiling panel, oncology-focused library, rucaparib conditional (AID 1508598); details: patient-derived ovarian cancer cells, CellTiter-Glo viability, 144 h, stronger effect = lower value
[17] = viability rescue of complex I mutant cybrids, primary screen, cell-based, galactose medium, ATP luminescence (AID 1645843;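 active = z-score of at least 1.8 in each of two replicates, scored against plate mean and spread of sample wells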;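 note: positive z means more ATP and so rescue of galactose-driven cybrid death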); details: complex I mutant cybrid cells, 72 h, stronger effect = higher value
[18] = stronger effect = lower value, cell number ratio, induced over uninduced
[19] = measured here: relative caspase fold change +Dox/-Dox
[20] = measured here: total cells with miR-34 induction, stronger effect = lower value
[21] = measured here: total cells without miR-34 induction
[22] = MELAS cybrid survival, CellTiter-Glo 48 h, stronger effect = higher value
[23] = Rieske KO mouse fibroblast survival, CellTiter-Glo 72 h

For `C[C@@H](NCCCc1cccc(C(F)(F)F)c1)c1cccc2ccccc12`, the nuclear beta-catenin stimulation ([1]; at 10 µM) was 35.9% (inactive), the nuclear beta-catenin stimulation ([1]; stimulation, at 2 µM) was -0.4% and the insulin secretion stimulation [2] was 0.2% (inactive). For the same compound, the viability decrease [3] was 101% (active), the tube area decrease [4] was 99.6% (active) and the GLP1 secretion stimulation [5] was 20.5% (active). For the same compound, the inhibition of viability [6] was 102% (active), the viability decrease (inhibition) [7] was 123% (active) and the viability decrease (inhibition) [8] was 104% (active). The AC50 [9] was 16.6 µM (active), the outcome [10] was “inactive” and the outcome [11] was “inactive”. The IC50 [12] was 20.9 µM (active), the fold change [13, 18] was 0.971 (inactive) and the fold change [13, 19] was 0.761. For the same compound, the cell count [13, 20] was 5970, the cell count [13, 21] was 6150 and the z-score [14, 22] was -0.442 (inactive). It also gave a z-score [14, 23] of 0.442.
In the case of `CS(=O)(=O)CCNCc1ccc(-c2ccc3ncnc(Nc4ccc(OCc5cccc(F)c5)c(Cl)c4)c3c2)o1`, the parasite load remaining [15] is reported as 44.4% (inactive), the viability [15] is reported as 101% and the nuclear beta-catenin stimulation ([1]; at 10 µM) is reported as 31.2% (inactive). For the same compound, the nuclear beta-catenin stimulation ([1]; stimulation, at 2 µM) was -0.2%, the insulin secretion stimulation [2] was 1.35% (inactive) and the viability decrease [3] was 106% (active). For the same compound, the tube area decrease [4] was 110% (active), the GLP1 secretion stimulation [5] was 2.8% (inactive) and the inhibition of viability [6] was 107% (active). The viability decrease (inhibition) [7] was 129% (active), the viability decrease (inhibition) [8] was 100% (active) and the AC50 [9] was 18.6 µM (active). The AC50 [10] was 14.8 µM (active), the AC50 [11] was 18.7 µM (active) and the fold change [13, 18] was 0.964 (inactive) and 0.914 (inactive). For the same compound, the fold change [13, 19] was 1.01 and 1.28, the cell count [13, 20] was 3040 and 7890 and the cell count [13, 21] was 3150 and 8630. For the same compound, the z-score [14, 22] was 2.46 (active) and -0.221 (inactive), the z-score [14, 23] was 0.803 and 1.5 and the viability ([16]; at 0.000305 µM, OCI-C5x cells, with rucaparib 10 µM, 100% = cells with rucaparib alone) was 113% (inactive) and 103% (inactive). For the same compound, the viability ([16]; at 0.000305 µM, OCI-C5x cells, without rucaparib) was 123% (inactive) and 111% (inactive), the viability ([16]; at 0.000305 µM, OCI-P5x cells, with rucaparib 20 µM, 100% = cells with rucaparib alone) was 95.1% (active) and 93.3% (active) and the viability ([16]; at 0.000305 µM, OCI-P5x cells, without rucaparib) was 102% (inactive) and 98.6% (active). For the same compound, the viability ([16]; at 0.00122 µM, OCI-C5x cells, with rucaparib 10 µM, 100% = cells with rucaparib alone) was 107% (inactive) and 123% (inactive), the viability ([16]; at 0.00122 µM, OCI-C5x cells, without rucaparib) was 123% (inactive) and 115% (inactive) and the viability ([16]; at 0.00122 µM, OCI-P5x cells, with rucaparib 20 µM, 100% = cells with rucaparib alone) was 96.9% (active) and 99.7% (active). For the same compound, the viability ([16]; at 0.00122 µM, OCI-P5x cells, without rucaparib) was 104% (inactive) and 107% (inactive), the viability ([16]; at 0.00488 µM, OCI-C5x cells, with rucaparib 10 µM, 100% = cells with rucaparib alone) was 111% (inactive) and 106% (inactive) and the viability ([16]; at 0.00488 µM, OCI-C5x cells, without rucaparib) was 131% (inactive) and 122% (inactive). The viability ([16]; at 0.00488 µM, OCI-P5x cells, with rucaparib 20 µM, 100% = cells with rucaparib alone) was 95.5% (active) and 98.8% (active), the viability ([16]; at 0.00488 µM, OCI-P5x cells, without rucaparib) was 105% (inactive) and 108% (inactive) and the viability ([16]; at 0.0195 µM, OCI-C5x cells, with rucaparib 10 µM, 100% = cells with rucaparib alone) was 109% (inactive) and 107% (inactive). The viability ([16]; at 0.0195 µM, OCI-C5x cells, without rucaparib) was 128% (inactive) and 109% (inactive), the viability ([16]; at 0.0195 µM, OCI-P5x cells, with rucaparib 20 µM, 100% = cells with rucaparib alone) was 96.4% (active) and 103% (inactive) and the viability ([16]; at 0.0195 µM, OCI-P5x cells, without rucaparib) was 105% (inactive) and 111% (inactive). For the same compound, the viability ([16]; at 0.0781 µM, OCI-C5x cells, with rucaparib 10 µM, 100% = cells with rucaparib alone) was 113% (inactive) and 110% (inactive), the viability ([16]; at 0.0781 µM, OCI-C5x cells, without rucaparib) was 126% (inactive) and 113% (inactive) and the viability ([16]; at 0.0781 µM, OCI-P5x cells, with rucaparib 20 µM, 100% = cells with rucaparib alone) was 103% (inactive) and 104% (inactive). For the same compound, the viability ([16]; at 0.0781 µM, OCI-P5x cells, without rucaparib) was 111% (inactive), the viability ([16]; at 0.313 µM, OCI-C5x cells, with rucaparib 10 µM, 100% = cells with rucaparib alone) was 119% (inactive) and 112% (inactive) and the viability ([16]; at 0.313 µM, OCI-C5x cells, without rucaparib) was 134% (inactive) and 112% (inactive). The viability ([16]; at 0.313 µM, OCI-P5x cells, with rucaparib 20 µM, 100% = cells with rucaparib alone) was 96.8% (active) and 98.2% (active), the viability ([16]; at 0.313 µM, OCI-P5x cells, without rucaparib) was 115% (inactive) and 118% (inactive) and the viability ([16]; at 1.25 µM, OCI-C5x cells, with rucaparib 10 µM, 100% = cells with rucaparib alone) was 116% (inactive) and 91.4% (active). For the same compound, the viability ([16]; at 1.25 µM, OCI-C5x cells, without rucaparib) was 126% (inactive), the viability ([16]; at 1.25 µM, OCI-P5x cells, with rucaparib 20 µM, 100% = cells with rucaparib alone) was 101% (inactive) and 97.5% (active) and the viability ([16]; at 1.25 µM, OCI-P5x cells, without rucaparib) was 108% (inactive) and 114% (inactive). For the same compound, the viability ([16]; at 5 µM, OCI-C5x cells, with rucaparib 10 µM, 100% = cells with rucaparib alone) was 100% (inactive) and 93.5% (active), the viability ([16]; at 5 µM, OCI-C5x cells, without rucaparib) was 134% (inactive) and 128% (inactive) and the viability ([16]; at 5 µM, OCI-P5x cells, with rucaparib 20 µM, 100% = cells with rucaparib alone) was 95.6% (active) and 97.1% (active). The viability ([16]; at 5 µM, OCI-P5x cells, without rucaparib) was 106% (inactive) and 118% (inactive) and the z-score [17] was -0.555 (inactive).
